Reference: ChEMBL document CHEMBL5724796, “Tm Shift (DSF) assay results for EUbOPEN Chemogenomics Library” (2024)
Residues, ends and D or L forms follow the SMILES beside them. *: point of attachment. Boc = CC(C)(C)OC(=O)*

Key:
Settings in all cases: Compound concentration 20.0 uM
[1] = target: Tyrosine-protein kinase ABL1 (Homo sapiens) (UniProt P00519)
[2] = target: Bromodomain-containing protein 4 (Homo sapiens) (UniProt O60885)
[3] = target: Cyclin-dependent kinase 2 (Homo sapiens) (UniProt P24941)
[4] = target: Casein kinase I isoform delta (Homo sapiens) (UniProt P48730)
Chain of Casein kinase I isoform delta (Homo sapiens) (P48730 whole entry, looked up, canonical isoform): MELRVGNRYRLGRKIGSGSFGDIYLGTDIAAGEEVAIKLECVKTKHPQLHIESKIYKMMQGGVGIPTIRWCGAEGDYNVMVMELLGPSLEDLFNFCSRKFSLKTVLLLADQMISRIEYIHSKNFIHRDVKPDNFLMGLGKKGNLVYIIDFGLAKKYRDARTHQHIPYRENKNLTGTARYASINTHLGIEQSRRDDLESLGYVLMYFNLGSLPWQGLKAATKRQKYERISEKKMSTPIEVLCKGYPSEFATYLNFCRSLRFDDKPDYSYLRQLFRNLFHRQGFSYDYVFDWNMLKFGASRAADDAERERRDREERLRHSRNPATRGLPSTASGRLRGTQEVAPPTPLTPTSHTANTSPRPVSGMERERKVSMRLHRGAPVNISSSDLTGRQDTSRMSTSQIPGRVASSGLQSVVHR

[5] = target: Glycogen synthase kinase-3 beta (Homo sapiens) (UniProt P49841)
Chain of Glycogen synthase kinase-3 beta (Homo sapiens) (P49841 whole entry, looked up): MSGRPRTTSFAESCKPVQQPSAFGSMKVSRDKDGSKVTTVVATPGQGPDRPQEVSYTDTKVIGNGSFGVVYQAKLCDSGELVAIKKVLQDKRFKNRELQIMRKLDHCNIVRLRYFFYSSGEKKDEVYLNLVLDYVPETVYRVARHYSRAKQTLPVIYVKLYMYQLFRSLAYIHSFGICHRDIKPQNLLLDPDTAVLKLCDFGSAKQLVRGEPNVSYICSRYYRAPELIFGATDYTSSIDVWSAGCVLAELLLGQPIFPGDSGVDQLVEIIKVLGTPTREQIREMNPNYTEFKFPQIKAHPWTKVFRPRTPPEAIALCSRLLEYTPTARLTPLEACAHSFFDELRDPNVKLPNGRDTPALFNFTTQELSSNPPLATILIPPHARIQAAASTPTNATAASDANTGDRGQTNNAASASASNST

[6] = target: Mitogen-activated protein kinase 1 (Homo sapiens) (UniProt P28482)
Chain of Mitogen-activated protein kinase 1 (Homo sapiens) (P28482 whole entry): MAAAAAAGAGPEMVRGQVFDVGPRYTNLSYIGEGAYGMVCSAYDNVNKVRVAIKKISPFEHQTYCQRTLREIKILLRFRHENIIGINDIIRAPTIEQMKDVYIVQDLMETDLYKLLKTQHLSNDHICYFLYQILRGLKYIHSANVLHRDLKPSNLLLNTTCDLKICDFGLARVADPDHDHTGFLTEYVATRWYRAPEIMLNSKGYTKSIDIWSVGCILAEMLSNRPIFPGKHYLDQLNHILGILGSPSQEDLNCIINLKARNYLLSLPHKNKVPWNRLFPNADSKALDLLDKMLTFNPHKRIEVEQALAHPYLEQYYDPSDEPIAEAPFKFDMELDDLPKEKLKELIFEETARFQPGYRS

[7] = target: T1, Aurora kinase A (Homo sapiens) (UniProt O14965)
T1 sequence (whole entry): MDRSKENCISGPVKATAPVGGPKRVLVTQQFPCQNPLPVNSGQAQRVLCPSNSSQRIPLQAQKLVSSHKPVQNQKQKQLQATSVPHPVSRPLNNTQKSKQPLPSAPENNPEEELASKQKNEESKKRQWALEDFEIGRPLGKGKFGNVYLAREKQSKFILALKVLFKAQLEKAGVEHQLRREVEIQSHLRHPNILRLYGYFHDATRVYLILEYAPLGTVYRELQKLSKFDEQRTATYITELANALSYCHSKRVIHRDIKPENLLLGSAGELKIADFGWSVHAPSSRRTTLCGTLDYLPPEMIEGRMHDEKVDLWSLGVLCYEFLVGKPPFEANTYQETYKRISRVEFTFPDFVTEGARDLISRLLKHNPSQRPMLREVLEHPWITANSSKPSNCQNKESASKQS

[8] = target: T2, Transcription intermediary factor 1-alpha (Homo sapiens) (UniProt O15164)
T2 sequence (whole entry): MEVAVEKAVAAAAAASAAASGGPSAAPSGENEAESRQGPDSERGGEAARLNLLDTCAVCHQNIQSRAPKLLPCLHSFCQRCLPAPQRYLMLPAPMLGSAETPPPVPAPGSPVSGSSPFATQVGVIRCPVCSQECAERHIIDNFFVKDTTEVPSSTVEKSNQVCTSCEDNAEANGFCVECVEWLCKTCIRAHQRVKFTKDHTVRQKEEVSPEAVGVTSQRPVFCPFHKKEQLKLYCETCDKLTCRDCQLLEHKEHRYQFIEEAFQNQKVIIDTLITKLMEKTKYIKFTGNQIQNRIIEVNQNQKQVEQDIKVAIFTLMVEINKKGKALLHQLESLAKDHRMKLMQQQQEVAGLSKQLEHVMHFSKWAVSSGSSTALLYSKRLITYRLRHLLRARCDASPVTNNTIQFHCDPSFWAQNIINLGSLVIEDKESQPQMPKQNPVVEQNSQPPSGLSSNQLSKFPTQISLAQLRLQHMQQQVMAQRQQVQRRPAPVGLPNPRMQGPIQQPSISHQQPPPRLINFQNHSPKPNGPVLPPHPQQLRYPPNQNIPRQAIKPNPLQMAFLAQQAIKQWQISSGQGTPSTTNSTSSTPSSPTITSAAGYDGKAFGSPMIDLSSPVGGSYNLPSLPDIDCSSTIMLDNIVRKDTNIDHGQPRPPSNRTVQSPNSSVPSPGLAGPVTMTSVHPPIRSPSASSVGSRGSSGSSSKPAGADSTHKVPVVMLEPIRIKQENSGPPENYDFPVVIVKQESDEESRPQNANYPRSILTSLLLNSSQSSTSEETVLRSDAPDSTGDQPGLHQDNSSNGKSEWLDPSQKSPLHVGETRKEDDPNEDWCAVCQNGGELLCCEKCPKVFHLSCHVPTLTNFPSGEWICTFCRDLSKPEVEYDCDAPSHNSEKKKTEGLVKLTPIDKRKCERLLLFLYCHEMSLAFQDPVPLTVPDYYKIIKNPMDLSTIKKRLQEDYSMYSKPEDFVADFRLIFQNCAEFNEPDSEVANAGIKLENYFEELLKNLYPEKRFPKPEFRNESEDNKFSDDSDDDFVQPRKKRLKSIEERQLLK

Chain of Tyrosine-protein kinase ABL1 (Homo sapiens) (P00519 whole entry): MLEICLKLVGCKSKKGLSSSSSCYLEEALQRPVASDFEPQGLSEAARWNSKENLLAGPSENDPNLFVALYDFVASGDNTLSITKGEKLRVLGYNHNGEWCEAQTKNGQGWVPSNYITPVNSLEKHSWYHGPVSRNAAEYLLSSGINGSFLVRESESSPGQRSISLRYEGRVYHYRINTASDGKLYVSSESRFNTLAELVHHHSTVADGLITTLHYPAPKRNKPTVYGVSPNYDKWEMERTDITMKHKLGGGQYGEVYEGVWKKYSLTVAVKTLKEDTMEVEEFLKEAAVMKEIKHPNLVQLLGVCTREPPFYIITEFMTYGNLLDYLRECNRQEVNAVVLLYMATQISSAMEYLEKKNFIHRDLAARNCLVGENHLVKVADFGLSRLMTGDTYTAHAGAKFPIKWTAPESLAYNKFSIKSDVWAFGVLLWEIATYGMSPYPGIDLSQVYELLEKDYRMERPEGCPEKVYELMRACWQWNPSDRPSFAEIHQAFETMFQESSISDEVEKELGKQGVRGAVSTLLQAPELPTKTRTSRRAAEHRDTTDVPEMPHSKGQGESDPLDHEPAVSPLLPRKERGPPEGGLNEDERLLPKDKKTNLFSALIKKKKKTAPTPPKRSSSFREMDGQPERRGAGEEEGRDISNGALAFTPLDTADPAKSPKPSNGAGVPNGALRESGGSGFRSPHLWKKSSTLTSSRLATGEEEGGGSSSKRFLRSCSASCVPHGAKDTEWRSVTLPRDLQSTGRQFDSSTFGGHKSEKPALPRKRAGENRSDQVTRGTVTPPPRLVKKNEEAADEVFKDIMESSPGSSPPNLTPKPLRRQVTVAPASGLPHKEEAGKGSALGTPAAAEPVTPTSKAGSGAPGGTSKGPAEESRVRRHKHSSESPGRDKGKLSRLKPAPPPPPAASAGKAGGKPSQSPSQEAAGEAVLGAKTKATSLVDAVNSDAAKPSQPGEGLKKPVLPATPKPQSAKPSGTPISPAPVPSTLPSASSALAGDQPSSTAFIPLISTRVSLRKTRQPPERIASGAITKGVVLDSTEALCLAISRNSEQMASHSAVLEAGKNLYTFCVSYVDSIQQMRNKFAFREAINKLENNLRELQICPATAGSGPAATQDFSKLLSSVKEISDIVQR

Compound	ΔTm [1] [°C]	ΔTm [2] [°C]	ΔTm [3] [°C]	ΔTm [4] [°C]	ΔTm [5] [°C]	ΔTm [6] [°C]	ΔTm [7] [°C]	ΔTm [8] [°C]
CN(CCC(Oc1ccc(-c2ccccc2)cc1)c1ccc(F)cc1)CC(=O)O (stereo not drawn)	0.52	2.4	1.59	-0.12	-0.74	0.42	-1.88	-0.18
CC(C)(Sc1ccncc1-c1ccc(C#N)c2ccccc12)C(=O)O	-0.01	-0.37	-0.1	-0.19	-0.7	0.17	-1.93	-0.49
C=CCc1cccc(CNc2nc3ccccc3n2CCC)c1O	0.28	-1.55	0.45	0.21	0.95	0.22	-1.56	0.59
CC(C)(O)c1ccc(N2Cc3c(ccnc3-c3ccc(F)cc3OCC(F)(F)F)C2=O)cc1	1.61	-2.56	-1.07	0.07	0.38	-10.3	1.43	-1.06
Cn1c(OC[C@H]2CC[C@H](C(F)(F)F)CC2)nn2c(C3CCOCC3)ncc2c1=O	0.42	-3.44	-0.19	-0.45	0.18	0.06	-2.37	-1.13
CC(=O)N1CCN([C@H]2CCC[C@@H](NC(=O)c3cc4c(F)ccc(C)c4[nH]3)C2)CC1	0.05	-1.42	0.08	0.26	-1.37	0.01	-0.09	-1.38
Cc1cc(-n2cccc2)c(S(C)(=O)=O)cc1C(=O)N=C(N)N	0.53	-2.59	-0.16	-0.26	-0.28	0.62	-2.33	-0.16
Cc1ccc(C)c(-n2sc3cc(F)ccc3c2=O)c1	-15.6	-11.5	-5.52	-0.06	0	-16.1	-1.97	0
CCN(CCN(C)C)C(=O)CNCc1cc(C(N)=O)ccn1	0.33	-1.29	0.23	-0.08	0.25	-0.01	-1.34	-0.57
Cc1[nH]nc(C(F)(F)F)c1Cc1sc2c(c1C(=O)N1C[C@](C)(O)CO1)c(=O)n(C)c(=O)n2C(C)C	0.25	1.76	1.15	-0.46	-0.31	0.35	-1.82	1.02
COc1cc2c(cc1-c1c(C)noc1C)[nH]c1nc(C)nc(-c3ccnc4ccccc34)c12	0.56	11.5	-0.3	-0.15	0.97	0.15	-2.62	-0.1
Cn1cc(C(=O)Nc2ccc([C@@H]3C[C@H]3NCC3CC3)cc2)cn1	0.52	-3.07	0.01	-0.16	-0.77	0.06	-2.24	0.47
CS(=O)(=O)c1ccc(Oc2cc(F)cc(C#N)c2)c2c1[C@H](O)C(F)(F)C2	0.43	-2.67	0.56	-0.1	0.06	0.15	-1.44	0.31
COc1ccc(C(=O)C2CCN(CC(=O)N(Cc3nc4c(c(=O)[nH]3)COCC4)CC3CC3)CC2)cc1	0.52	-1.61	0.34	-0.4	-0.12	0.46	-1.35	0.91
Cc1c(NC(=O)c2cc(C(N)=O)nc3cc(F)ccc23)c(C(F)(F)F)nn1Cc1ccc(C#N)cc1	0.61	-2.09	0.06	0.03	0.78	0.34	-2.13	1.34
O=S(=O)(O)c1ccc2cc(/N=N/c3cc(S(=O)(=O)O)c4cccnc4c3O)ccc2c1	0.53	-2.44	2.89	0.85	1.3	-3.54	-2.45	-1.13
O=C(O)c1cccc(-c2ccc(-c3cn(C(=O)N4CCCCC4Cc4ccccc4)nn3)cc2)c1 (stereo not drawn)	-0.1	-2.23	-0.87	-4.82	-4.03	0.56	-3.62	-0.34
CC(C)(C)OC(=O)N1CCC[C@H]1C(=O)N1CCC[C@H]1C=O (Boc-Pro-Pro-aldehyde)	0.36	-1.7	0.06	-0.53	-0.11	0.63	-2.5	-0.63
CC(C)(C)c1ccc(CN(C(=O)CN(Cc2c(F)c(F)c(F)c(F)c2F)S(=O)(=O)c2ccc(F)cc2)c2ccc(C(=O)NO)cc2)cc1	1.56	8.81	9.04	-5.74	14.4	-2.29	9.93	0
CS(=O)(=O)N1CCN(C(=O)c2cnc3ccc(Cl)cc3c2-c2ccc(C3(C#N)CC3)cc2)CC1	0.55	-2.94	0.81	0.96	4.93	0.97	-2.24	-1.2
CCC(=O)N1CCOc2c(cc(-c3cc(OC)cc(OC)c3)cc2C(=O)N[C@H]2CCCN(C)C2)C1	0.72	-0.15	0.57	0.5	-1.27	0.1	0.01	-2.74
COc1ccc(C2C(C#N)=C(N)OC3=C2C(=O)CC(c2cccc4ccccc24)C3)cc1 (stereo not drawn)	0.45	-2.45	-0.04	-0.36	-0.68	0.85	-1.95	1.45
CCCC1O[C@@H]2C[C@H]3[C@@H]4CCC5=CC(=O)C=C[C@]5(C)[C@H]4[C@@H](O)C[C@]3(C)[C@]2(C(=O)CO)O1 (stereo partly drawn)	0.48	-1.67	0.01	-0.03	-0.4	-0.27	-0.16	-0.81

Compound	ΔTm [1] [°C]	ΔTm [2] [°C]	ΔTm [3] [°C]	ΔTm [4] [°C]	ΔTm [5] [°C]	ΔTm [6] [°C]	ΔTm [7] [°C]	ΔTm [8] [°C]
Cc1cc(S(C)(=O)=O)c(S(C)(=O)=O)cc1C(=O)NC(=N)N	0.73	-0.31	0.23	-0.54	0.15	0.12	-1.63	0.34
Cc1ncsc1-c1ccc(CNC(=O)[C@@H]2C[C@@H](O)CN2C(=O)[C@@H](NC(=O)COCCOCCOc2ccc(-c3ccc4ncnc(Nc5ccc(OCc6cccc(F)c6)c(Cl)c5)c4c3)cc2)C(C)(C)C)cc1	2.92	5.48	5.97	-3.34	9.57	-2.89	7.09	10.8
COC(=O)c1ccc(CN2CCC(O)(Cn3cnc4c(-c5ccc(CN)cc5)n(C)nc4c3=O)CC2)c(Cl)c1	0.48	-3.34	-0.1	-0.28	-0.1	0.15	-1.56	2.14
Cn1c(=O)cc(N2CCC[C@@H](N)C2)n(Cc2cc(F)ccc2C#N)c1=O	0.09	-1.94	0.46	-0.06	-0.59	0.52	-0.72	0.97
COc1ccc(N2CCN(C(=O)c3cc4c(s3)-c3ccccc3S(=O)(=O)C4)CC2)cc1	0.15	-2.04	0.12	-0.01	-0.71	0.36	-1.67	0.69
CNCc1ccc(-c2cc3cc(F)cc(C(N)=O)c3o2)cc1	0.6	-0.09	1.2	0.55	0.51	0.83	-1.29	0.67
Cc1nc(-c2cnc(NC(C)C)n(C)c2=O)ccc1Oc1ccnc(-c2cnn(C)c2)c1	13.3	-1.75	0.63	0.37	-0.22	-0.25	0.8	-1.36
COc1cccc(OC)c1S(=O)(=O)Nc1noc2cc(Cn3cccn3)cc(OC)c12	0.73	-2.01	0.06	-0.03	-1.16	0.02	-0.5	-1.5
NC(=O)[C@H]1CCCCc2c1[nH]c1ccc(Cl)cc21	1.15	-1.22	0.22	0.38	0.6	-0.5	1.7	0.16
Cc1nc(-c2cnn(C)c2-c2ccc(C(F)(F)F)cn2)c2c(N3CCC3)ncnn12	0.74	-3.11	0.08	-0.17	-0.34	0.1	-2.46	0.34
CC(C)(CNC(=O)c1cccc(-c2noc(C(F)(F)F)n2)c1)c1coc(-c2ccccc2)n1	0.61	-3.84	0.39	0.45	-8.42	-3.6	-2.8	-1.82
O=C(Cc1ccccc1)c1cc(O)c(O)c([N+](=O)[O-])c1	0.39	-1.83	0.33	-0.3	-0.88	0.35	0	1.83
COc1ccc([C@@H]2CNC(=O)C2)cc1OC1CCCC1	0.51	-3.17	0.13	-0.19	-0.23	0.08	-2.43	0.65
N[C@H](C(=O)O)[C@H](OCc1cccc(NC(=O)c2ccc(C(F)(F)F)cc2)c1)C(=O)O	0.24	-3.61	-0.09	-0.32	-0.8	0.12	-2.5	0.13
CCCSc1nc2c(c(=O)n1-c1ccccc1)SCC2	-0.05	1.58	-0.05	-0.11	-0.82	1.06	0.01	0.72
Nc1nc(NC2CC2)cc(-c2cccc(Cl)c2Cl)n1	0.77	-2.44	0.2	-0.46	0.36	0.25	-1.81	0.87
CNC(=O)c1cc(Nc2ccnc(Nc3ccc(CCNC(=O)OC(C)(C)C)cc3)n2)n[nH]1	0.52	-6.4	-0.49	0.55	-1.3	-12.3	-0.62	0.91
O=C(Nc1cc(C(F)F)ns1)Nc1cc(F)ncc1CO	0.52	-1.44	0.5	-0.49	1.08	0.14	-1.82	0.59
COc1cc2c(NC3CCN(CC4CCCCC4)CC3)nc(N3CCCN(C(C)C)CC3)nc2cc1OCCCN1CCCCC1	0.33	-0.97	0.51	0.17	-0.33	-0.16	-0.14	-0.74
Cc1c(CN2CCC(Nc3ncnc4sc(CC(F)(F)F)cc34)CC2)ccc2c1cc(C#N)n2Cc1cn[nH]c1	0.97	-1.35	-0.07	1.61	0.28	-7.35	-1.51	0.6
CN(CCCN1c2ccccc2CCc2ccccc21)CC(=O)c1ccc(Cl)cc1	-0.37	-0.08	0.04	-0.19	-0.11	0.76	-1.35	0.15
CS(=O)(=O)c1ccc(-c2cnc(NCc3ccco3)n3cnnc23)cc1	0.92	-0.86	0.28	0.44	-2.03	0.02	0.67	-1.77
COc1cc2c(NC3CCN(C)CC3)nc(N3CCCN(C)CC3)nc2cc1OCCCN(C)C	0.04	-1.01	0.12	0.25	-0.54	0.4	-1.36	-0.25
